Results published in the supplement of paper PMC10849652.
Of roughly 7,900 targets only a part is listed; those with a hit were picked by preference. About 0.6% of all pairs of compound and target were hits.

Columns and labels:
Assay in all cases: log2 fold change, soluble protein after heating vs DMSO (PISA); higher = thermal stabilisation; K562 cells, 10 uM, 30 min; active = over 0.2 and 3.5 SD of the protein, either way, in both replicates (recomputed)
IRAK-1-4 Inhibitor I = compound: C1COCCN1CCN2C3=CC=CC=C3N=C2NC(=O)C4=CC(=CC=C4)[N+](=O)[O-] [IRAK-1-4 Inhibitor I]
Method in brief: (§1)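 K562 cells at 2×10^6 cells/mL were given 10 μM compound for 30 min. Aliquots then went through 3 min of heating across 48°C-58°C, were pooled, and were extracted in PBS with 0.5% NP-40 at 4°C, and the supernatant after 21,000xg for 90 min was quantified by TMTpro 16plex LC-MS/MS with channel sums equalised. Thermal stability relative to control samples, from duplicates, is given as log2 fold change.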

ibrutinib = compound: C=CC(=O)N1CCC[C@@H](n2nc(-c3ccc(Oc4ccccc4)cc3)c3c(N)ncnc32)C1 [ibrutinib]
Method in brief: as §1

[1] = compound: CC(=O)c1cnc2ccc(-c3cc(Cl)c(O)c(Cl)c3)nc2c1N[C@H]1CC[C@H](CN(C)C)CC1
Method in brief: as §1

ralimetinib = compound: CC(C)(C)Cn1c(N)nc2ccc(-c3[nH]c(C(C)(C)C)nc3-c3ccc(F)cc3)nc21 [ralimetinib]
Method in brief: as §1

[2] = compound: CC(C)(O)CC(=O)NCCn1ccc2ncnc(Nc3ccc(Oc4cccc(C(F)(F)F)c4)c(Cl)c3)c21
Method in brief: as §1

[3] = compound: CC(C)C1=C2N=C(C=C(N2N=C1)NCC3=CC=CC=C3)NCCCCCCN
Method in brief: as §1

[4] = compound: CC(C)C[C@@H](C=O)NC(=O)[C@H](CC(C)C)NC(=O)[C@H](CC(C)C)NC(=O)OCc1ccccc1
Method in brief: as §1

pinometostat = compound: CC(C)N(C[C@H]1O[C@@H](n2cnc3c(N)ncnc32)[C@H](O)[C@@H]1O)[C@H]1C[C@@H](CCc2nc3cc(C(C)(C)C)ccc3[nH]2)C1 [pinometostat]
Method in brief: as §1

[5] = compound: CC1=C(C(CC(=O)N1)C2=CC=C(C=C2)C(F)(F)F)C(=O)NC3=C(C=C4C(=C3)C=NN4)F
Method in brief: as §1

[6] = compound: CC1=C(C2=C(C=C1)C(=O)C3=CC=CC=C3N2CCCN)C
Method in brief: as §1

[7] = compound: CC1=C(C=C(C=C1)NC(=O)C2=CC(=CC=C2)C(C)(C)C#N)NC3=CC4=C(C=C3)N=CN(C4=O)C
Method in brief: as §1

[8] = compound: CC1=C(C=C(C=C1)NC(=O)C2=CC(=CC=C2)N(C)C)NC(=O)C3=CC=C(C=C3)O
Method in brief: as §1

[9] = compound: CC1=CC=C(C=C1)SC2=C3C=C(SC3=CN=C2)C(=O)N
Method in brief: as §1

[10] = compound: CC1=NC(=CC=C1)C2=C(N=C(N2)C(C)(C)C)C3=CC4=NC=CN=C4C=C3
Method in brief: as §1

Nexturastat A = compound: CCCCN(Cc1ccc(C(=O)NO)cc1)C(=O)Nc1ccccc1 [Nexturastat A]
Method in brief: as §1

vemurafenib = compound: CCCS(=O)(=O)Nc1ccc(F)c(C(=O)c2c[nH]c3ncc(-c4ccc(Cl)cc4)cc23)c1F [vemurafenib]
Method in brief: as §1

[11] = compound: CCCS(=O)(=O)Nc1ccc(F)c(C(=O)c2c[nH]c3ncc(Cl)cc23)c1F
Method in brief: as §1

[12] = compound: CCCc1cc(C)[nH]c(=O)c1CNC(=O)c1cc(-c2ccnc(N3CCN(C)CC3)c2)cc2c1cnn2C(C)C
Method in brief: as §1

givinostat = compound: CCN(CC)Cc1ccc2cc(COC(=O)Nc3ccc(C(=O)NO)cc3)ccc2c1 [givinostat]
Method in brief: as §1

barasertib = compound: CCN(CCCOc1ccc2c(Nc3cc(CC(=O)Nc4cccc(F)c4)[nH]n3)ncnc2c1)CCOP(=O)(O)O [barasertib]
Method in brief: as §1

Measured: log2 fold change

IFT74 (UniProt Q96LB3)
Sequence of UniProt Q96LB3 (Q96LB3 whole entry, looked up): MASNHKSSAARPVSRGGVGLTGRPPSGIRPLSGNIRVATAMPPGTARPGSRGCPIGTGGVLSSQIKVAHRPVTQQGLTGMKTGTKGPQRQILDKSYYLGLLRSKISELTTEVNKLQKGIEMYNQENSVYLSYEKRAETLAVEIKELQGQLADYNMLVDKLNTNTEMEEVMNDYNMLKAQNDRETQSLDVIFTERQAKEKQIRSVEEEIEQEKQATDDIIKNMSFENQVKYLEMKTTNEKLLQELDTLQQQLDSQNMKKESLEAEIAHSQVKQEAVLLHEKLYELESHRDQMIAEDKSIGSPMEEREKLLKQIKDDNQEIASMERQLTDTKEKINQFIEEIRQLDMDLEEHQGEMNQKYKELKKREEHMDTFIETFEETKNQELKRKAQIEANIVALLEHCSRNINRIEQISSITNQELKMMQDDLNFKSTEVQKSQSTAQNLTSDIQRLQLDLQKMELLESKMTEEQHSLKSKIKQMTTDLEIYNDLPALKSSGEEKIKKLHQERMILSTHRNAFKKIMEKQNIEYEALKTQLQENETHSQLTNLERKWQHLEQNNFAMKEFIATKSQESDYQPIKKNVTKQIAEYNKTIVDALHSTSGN
active: Nexturastat A 0.746
inactive: IRAK-1-4 Inhibitor I 0.067 | ibrutinib 0.146 | [1] 0.02 | ralimetinib 0.27 | [2] -0.095 | [3] 0.191 | [4] 0.076 | pinometostat -0.024 | [5] -0.085 | [6] 0.071 | [7] -0.086 | [8] -0.044 | [9] -0.01 | [10] -0.084 | vemurafenib -0.059 | [11] 0.005 | [12] -0.007 | givinostat 0.26 | barasertib -0.037

HLTF (UniProt Q14527)
inactive: IRAK-1-4 Inhibitor I -0.026 | ibrutinib -0.028 | [1] -0.134 | ralimetinib -0.016 | [2] -0.022 | [4] 0.109 | pinometostat -0.024 | [5] -0.049 | [6] 0.176 | [7] 0.04 | [8] -0.014 | [9] -0.056 | [10] 0.038 | Nexturastat A 0.019 | vemurafenib 0.047 | [11] 0.048 | [12] 0.109 | givinostat 0.018 | barasertib 0.007
active: [3] 0.332

IFRD2 isoform 2 (UniProt Q12894)
Sequence of UniProt Q12894 (Q12894 whole entry, looked up): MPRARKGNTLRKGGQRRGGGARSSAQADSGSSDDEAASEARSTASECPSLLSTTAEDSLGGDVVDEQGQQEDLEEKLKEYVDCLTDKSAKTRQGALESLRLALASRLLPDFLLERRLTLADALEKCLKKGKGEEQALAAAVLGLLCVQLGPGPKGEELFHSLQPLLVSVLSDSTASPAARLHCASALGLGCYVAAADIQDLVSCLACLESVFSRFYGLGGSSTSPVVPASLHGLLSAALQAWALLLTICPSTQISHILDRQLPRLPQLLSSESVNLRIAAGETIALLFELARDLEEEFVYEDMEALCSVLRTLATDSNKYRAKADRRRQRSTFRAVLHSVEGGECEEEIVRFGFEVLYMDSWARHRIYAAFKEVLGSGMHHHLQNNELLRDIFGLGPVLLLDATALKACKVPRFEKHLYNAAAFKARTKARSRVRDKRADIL
active: [6] -1.69
inactive: IRAK-1-4 Inhibitor I 0.141 | ibrutinib 0.063 | [1] 0.369 | ralimetinib -0.045 | [2] 0.013 | [3] 0.07 | [4] 0.019 | pinometostat 0.144 | [5] -0.116 | [7] 0.093 | [8] 0.035 | [9] -0.129 | [10] -0.13 | Nexturastat A 0.055 | vemurafenib -0.043 | [11] 0.062 | [12] -0.225 | givinostat -0.2 | barasertib -0.142

IFITM3 (UniProt Q01628)
Sequence of UniProt Q01628 (Q01628 whole entry, looked up): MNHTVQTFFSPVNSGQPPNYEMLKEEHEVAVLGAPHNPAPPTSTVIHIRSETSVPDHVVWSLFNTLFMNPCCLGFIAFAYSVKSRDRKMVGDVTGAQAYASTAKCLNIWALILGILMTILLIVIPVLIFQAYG
active: Nexturastat A -0.425
inactive: IRAK-1-4 Inhibitor I -0.067 | ibrutinib -0.02 | [1] -0.241 | ralimetinib 0.031 | [2] 0.108 | [3] -0.082 | [4] 0.008 | pinometostat -0.181 | [5] -0.207 | [6] 0.163 | [7] -0.058 | [8] 0.074 | [9] 0.148 | [10] -0.059 | vemurafenib 0.177 | [11] 0.2 | [12] 0.218 | givinostat -0.036 | barasertib 0.051

GGT7 (UniProt Q9UJ14)
Sequence of UniProt Q9UJ14 (Q9UJ14 whole entry, looked up): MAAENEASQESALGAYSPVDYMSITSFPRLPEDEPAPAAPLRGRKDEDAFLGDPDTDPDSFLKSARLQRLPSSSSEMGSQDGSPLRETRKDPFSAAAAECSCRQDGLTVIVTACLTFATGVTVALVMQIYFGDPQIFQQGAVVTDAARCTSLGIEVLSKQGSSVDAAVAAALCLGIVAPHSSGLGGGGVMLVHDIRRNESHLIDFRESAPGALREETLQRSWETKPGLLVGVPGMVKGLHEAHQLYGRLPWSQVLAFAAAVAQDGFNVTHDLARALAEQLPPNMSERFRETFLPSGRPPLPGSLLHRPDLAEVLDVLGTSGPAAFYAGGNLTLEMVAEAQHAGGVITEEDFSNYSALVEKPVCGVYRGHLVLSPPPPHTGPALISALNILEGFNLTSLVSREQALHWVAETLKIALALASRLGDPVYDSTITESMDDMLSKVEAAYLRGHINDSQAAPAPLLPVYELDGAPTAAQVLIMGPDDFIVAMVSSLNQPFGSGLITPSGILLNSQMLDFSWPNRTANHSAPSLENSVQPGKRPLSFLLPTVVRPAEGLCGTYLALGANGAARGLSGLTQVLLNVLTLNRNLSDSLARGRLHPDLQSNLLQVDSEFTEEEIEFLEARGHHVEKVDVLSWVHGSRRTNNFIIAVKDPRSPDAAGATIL
inactive: IRAK-1-4 Inhibitor I 0.04 | ibrutinib 0.038 | [1] 0.02 | ralimetinib -0.046 | [2] 0.015 | [3] 0.095 | [4] 0.001 | pinometostat -0.005 | [5] -0.015 | [6] -0.031 | [7] -0.125 | [8] 0 | [9] 0.07 | [10] -0.008 | Nexturastat A 0.032 | vemurafenib 0.112 | [11] -0.011 | [12] 0.033 | givinostat 0.019 | barasertib 0.061

GABARAPL2 (UniProt P60520)
Sequence of UniProt P60520 (P60520 whole entry, looked up): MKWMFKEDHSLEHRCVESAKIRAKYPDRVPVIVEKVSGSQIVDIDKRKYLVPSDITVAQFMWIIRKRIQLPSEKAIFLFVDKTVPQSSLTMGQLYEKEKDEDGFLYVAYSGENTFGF
active: [3] -0.269
inactive: IRAK-1-4 Inhibitor I 0.107 | ibrutinib -0.018 | [1] -0.076 | ralimetinib 0.008 | [2] -0.028 | [4] -0.007 | pinometostat -0.103 | [5] 0.016 | [6] -0.015 | [7] -0.01 | [8] 0.023 | [9] 0.067 | [10] 0.188 | Nexturastat A -0.122 | vemurafenib 0.026 | [11] 0.051 | [12] -0.03 | givinostat 0.03 | barasertib 0.007

GLCCI1 (UniProt Q86VQ1)
Sequence of UniProt Q86VQ1 (Q86VQ1 whole entry, looked up): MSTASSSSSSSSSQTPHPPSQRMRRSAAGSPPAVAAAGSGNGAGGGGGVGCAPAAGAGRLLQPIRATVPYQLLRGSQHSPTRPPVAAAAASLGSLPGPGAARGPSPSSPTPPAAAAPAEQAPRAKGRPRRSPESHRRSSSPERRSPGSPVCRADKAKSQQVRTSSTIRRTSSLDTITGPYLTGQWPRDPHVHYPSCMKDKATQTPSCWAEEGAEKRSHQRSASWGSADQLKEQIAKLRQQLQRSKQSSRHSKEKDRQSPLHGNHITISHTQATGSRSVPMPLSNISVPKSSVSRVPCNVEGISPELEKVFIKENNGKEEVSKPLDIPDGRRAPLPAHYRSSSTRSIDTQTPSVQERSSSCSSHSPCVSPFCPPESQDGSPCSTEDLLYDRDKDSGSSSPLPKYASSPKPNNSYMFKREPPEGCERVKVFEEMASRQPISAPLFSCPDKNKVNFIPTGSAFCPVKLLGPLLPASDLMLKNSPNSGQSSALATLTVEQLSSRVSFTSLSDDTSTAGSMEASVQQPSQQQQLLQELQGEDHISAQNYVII
inactive: IRAK-1-4 Inhibitor I 0.062 | ibrutinib 0.013 | [1] -0.131 | ralimetinib 0.001 | [2] -0.012 | [3] 0.075 | [4] 0.017 | pinometostat -0.03 | [5] 0.098 | [6] -0.013 | [7] 0.037 | [8] 0.104 | [9] -0.029 | [10] 0.028 | Nexturastat A 0 | vemurafenib -0.007 | [11] -0.035 | [12] 0.033 | givinostat 0.045 | barasertib -0.075

GPX4 (UniProt P36969)
Sequence of UniProt P36969 (P36969 whole entry, looked up): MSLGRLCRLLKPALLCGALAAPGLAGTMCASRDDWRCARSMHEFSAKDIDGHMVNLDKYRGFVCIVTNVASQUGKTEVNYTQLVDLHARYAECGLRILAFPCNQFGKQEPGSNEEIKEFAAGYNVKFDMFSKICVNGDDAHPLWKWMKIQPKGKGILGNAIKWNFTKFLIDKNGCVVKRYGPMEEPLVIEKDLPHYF
active: [4] -0.462 | givinostat -0.451
inactive: IRAK-1-4 Inhibitor I -0.026 | ibrutinib 0.065 | [1] -0.005 | ralimetinib 0.01 | [2] 0.003 | [3] 0.099 | pinometostat -0.078 | [5] 0.002 | [6] 0.02 | [7] -0.005 | [8] -0.068 | [9] 0.095 | [10] 0.06 | Nexturastat A -0.151 | vemurafenib -0.019 | [11] 0.005 | [12] -0.027 | barasertib -0.012

GIGYF2 (UniProt Q6Y7W6)
active: [1] -0.316
inactive: IRAK-1-4 Inhibitor I -0.01 | ibrutinib -0.039 | ralimetinib -0.041 | [2] -0.124 | [3] -0.115 | [4] 0.01 | pinometostat 0.082 | [5] 0.005 | [6] 0.021 | [7] -0.075 | [8] 0.058 | [9] 0.01 | [10] 0.044 | Nexturastat A 0.05 | vemurafenib 0.043 | [11] 0.048 | [12] 0.049 | givinostat 0.092 | barasertib 0.093

GLS isoform 3 (UniProt O94925)
Sequence of UniProt O94925 (O94925 whole entry, looked up): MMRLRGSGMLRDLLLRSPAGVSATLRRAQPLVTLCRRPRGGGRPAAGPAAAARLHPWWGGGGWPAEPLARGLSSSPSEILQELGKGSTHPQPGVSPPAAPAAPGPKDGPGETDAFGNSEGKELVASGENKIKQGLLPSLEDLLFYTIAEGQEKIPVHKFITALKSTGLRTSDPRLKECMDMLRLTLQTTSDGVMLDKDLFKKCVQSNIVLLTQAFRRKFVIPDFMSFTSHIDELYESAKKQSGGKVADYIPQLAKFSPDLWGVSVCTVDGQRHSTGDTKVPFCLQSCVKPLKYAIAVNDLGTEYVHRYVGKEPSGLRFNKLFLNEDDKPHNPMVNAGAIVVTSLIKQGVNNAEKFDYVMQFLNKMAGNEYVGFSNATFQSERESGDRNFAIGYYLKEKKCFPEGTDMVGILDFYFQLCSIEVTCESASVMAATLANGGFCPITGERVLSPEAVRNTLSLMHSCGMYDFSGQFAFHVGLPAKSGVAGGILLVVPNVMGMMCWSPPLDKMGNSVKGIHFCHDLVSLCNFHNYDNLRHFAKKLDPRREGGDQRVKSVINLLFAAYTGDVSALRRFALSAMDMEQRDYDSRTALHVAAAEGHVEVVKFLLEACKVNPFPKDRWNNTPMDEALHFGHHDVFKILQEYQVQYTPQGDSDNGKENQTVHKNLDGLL
active: [2] -0.547
inactive: IRAK-1-4 Inhibitor I 0.011 | ibrutinib -0.15 | [1] -0.046 | ralimetinib -0.19 | [3] -0.034 | [4] -0.04 | pinometostat -0.088 | [5] 0 | [6] -0.068 | [7] 0.004 | [8] -0.119 | [9] -0.01 | [10] 0.167 | Nexturastat A 0.087 | vemurafenib 0.155 | [11] 0.236 | [12] 0.061 | givinostat 0.031 | barasertib 0.061

GNS (UniProt P15586)
Sequence of UniProt P15586 (P15586 whole entry, looked up): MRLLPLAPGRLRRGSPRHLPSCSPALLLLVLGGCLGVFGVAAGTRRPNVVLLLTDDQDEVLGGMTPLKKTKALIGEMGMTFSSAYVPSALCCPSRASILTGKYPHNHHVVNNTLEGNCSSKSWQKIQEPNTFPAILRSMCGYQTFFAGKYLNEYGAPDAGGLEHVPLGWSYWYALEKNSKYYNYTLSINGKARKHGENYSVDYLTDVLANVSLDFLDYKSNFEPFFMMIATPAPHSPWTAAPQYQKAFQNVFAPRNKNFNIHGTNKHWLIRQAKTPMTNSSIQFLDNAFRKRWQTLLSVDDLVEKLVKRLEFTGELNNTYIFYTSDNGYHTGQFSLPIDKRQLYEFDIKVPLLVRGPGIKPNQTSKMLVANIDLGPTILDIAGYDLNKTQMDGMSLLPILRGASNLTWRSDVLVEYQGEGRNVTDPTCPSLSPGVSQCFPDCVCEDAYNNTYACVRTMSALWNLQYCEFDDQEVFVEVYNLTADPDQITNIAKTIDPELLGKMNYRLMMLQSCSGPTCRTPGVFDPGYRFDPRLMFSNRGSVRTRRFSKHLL
inactive: IRAK-1-4 Inhibitor I 0.023 | ibrutinib -0.011 | [1] 0.011 | ralimetinib -0.04 | [2] 0.065 | [3] -0.079 | [4] 0.025 | pinometostat -0.025 | [5] -0.017 | [6] -0.01 | [7] -0.021 | [8] 0.112 | [9] 0.044 | [10] 0.026 | Nexturastat A -0.03 | vemurafenib 0.023 | [11] -0.005 | [12] 0.003 | givinostat 0.011 | barasertib -0.004

HBQ1 (UniProt P09105)
Sequence of UniProt P09105 (P09105 whole entry, looked up): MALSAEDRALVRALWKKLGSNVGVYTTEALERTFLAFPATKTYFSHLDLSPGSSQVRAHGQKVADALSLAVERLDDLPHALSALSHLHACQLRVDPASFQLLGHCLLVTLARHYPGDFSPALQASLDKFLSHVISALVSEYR
inactive: IRAK-1-4 Inhibitor I 0.003 | ibrutinib 0.016 | [1] 0.01 | ralimetinib -0.034 | [2] -0.078 | [3] 0.095 | [4] -0.102 | pinometostat 0.004 | [5] 0.027 | [6] 0.147 | [7] 0.053 | [8] -0.14 | [9] 0.025 | [10] 0.052 | Nexturastat A -0.028 | vemurafenib -0.013 | [11] 0.004 | [12] -0.012 | givinostat -0.043 | barasertib 0.038

HNRNPUL1 (UniProt Q9BUJ2)
inactive: IRAK-1-4 Inhibitor I -0.055 | ibrutinib 0 | [1] -0.072 | ralimetinib 0.005 | [2] 0.027 | [3] 0.007 | [4] 0.035 | pinometostat 0.01 | [5] 0.014 | [6] -0.096 | [7] -0.063 | [8] -0.058 | [9] -0.013 | [10] 0.03 | Nexturastat A 0.024 | vemurafenib 0.032 | [11] -0.033 | [12] 0.024 | givinostat 0.046 | barasertib 0.04

HAT1 (UniProt O14929)
Sequence of UniProt O14929 (O14929 whole entry, looked up): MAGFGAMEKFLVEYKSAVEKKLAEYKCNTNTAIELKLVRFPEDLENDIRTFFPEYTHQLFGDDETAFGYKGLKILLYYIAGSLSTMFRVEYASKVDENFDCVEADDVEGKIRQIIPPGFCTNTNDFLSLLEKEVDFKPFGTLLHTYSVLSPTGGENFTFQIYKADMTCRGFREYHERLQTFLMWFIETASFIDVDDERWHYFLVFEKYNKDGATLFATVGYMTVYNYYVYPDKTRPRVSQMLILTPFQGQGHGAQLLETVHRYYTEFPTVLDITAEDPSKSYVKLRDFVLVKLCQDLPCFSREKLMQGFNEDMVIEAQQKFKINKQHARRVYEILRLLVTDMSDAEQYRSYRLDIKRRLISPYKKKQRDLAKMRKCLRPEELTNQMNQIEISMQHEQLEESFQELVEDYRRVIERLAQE
inactive: IRAK-1-4 Inhibitor I 0.027 | ibrutinib -0.009 | [1] -0.109 | ralimetinib -0.003 | [2] -0.027 | [3] 0.006 | [4] -0.022 | pinometostat -0.048 | [5] -0.013 | [6] -0.03 | [7] 0.042 | [8] -0.037 | [9] 0.008 | [10] 0.095 | Nexturastat A -0.034 | vemurafenib 0.087 | [11] 0.013 | [12] 0.007 | givinostat 0.005 | barasertib 0.025

FECH isoform 2 (UniProt P22830)
inactive: IRAK-1-4 Inhibitor I 0.408 | ibrutinib 0.082 | [1] 0.129 | ralimetinib 0.159 | [2] 0.426 | [4] -0.144 | pinometostat -0.098 | [5] -0.457 | [6] 0.514 | [7] 0.45 | [8] 0.162 | [9] -0.16 | [10] -0.006 | Nexturastat A -0.123 | vemurafenib 0.022 | [11] -0.167 | [12] 0.367 | givinostat -0.238 | barasertib -0.049
active: [3] -0.691

GOLPH3 (UniProt Q9H4A6)
Sequence of UniProt Q9H4A6 (Q9H4A6 whole entry, looked up): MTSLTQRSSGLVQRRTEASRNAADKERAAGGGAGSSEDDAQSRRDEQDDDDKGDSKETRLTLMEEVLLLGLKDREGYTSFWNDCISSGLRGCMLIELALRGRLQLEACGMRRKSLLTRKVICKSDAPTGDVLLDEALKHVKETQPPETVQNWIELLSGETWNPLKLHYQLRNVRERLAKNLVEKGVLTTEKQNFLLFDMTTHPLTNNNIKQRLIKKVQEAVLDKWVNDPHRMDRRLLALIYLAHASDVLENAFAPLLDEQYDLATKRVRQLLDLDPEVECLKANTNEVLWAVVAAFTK
active: [3] 0.31
inactive: IRAK-1-4 Inhibitor I 0.033 | ibrutinib -0.035 | [1] -0.023 | ralimetinib -0.005 | [2] -0.031 | [4] -0.005 | pinometostat -0.013 | [5] 0 | [6] -0.028 | [7] 0.074 | [8] -0.031 | [9] -0.017 | [10] 0.022 | Nexturastat A -0.017 | vemurafenib 0.015 | [11] 0.058 | [12] -0.011 | givinostat -0.007 | barasertib 0.023
